This note sets out measurements from PubChem BioAssay (Tox21).

Molecules are shown by their SMILES. “And” between values parts separate entries of the source, which are not always exact repeats. Equal values may be shown once. Results filed as inconclusive are left out. A structure can be active in one record and inactive in another. The source made the active and inactive calls. Unless noted, calls come from the whole dose curve; as a rule, active = well fitted curve in the direction sought with a large enough effect in the repeat runs; inconclusive = weak or mixed curves; inactive = no such curve, though single readings can be large; an effect the other way counts as inactive or inconclusive.

Assay [1] can be described thus: qHTS assay to identify small molecule antagonists of the progesterone receptor (PR) signaling pathway - cell viability counter screen (AID 1346798). Note: nearly all actives have a fitted effect of over 50% in size. Note: potency is the fitted concentration of half-maximal effect. The method in brief: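 HEK293T PR-UAS-bla, 2% charcoal-stripped FBS; 4 hr pre-plate; cpd + R5020, 16 h 37C; LiveBLAzer read first; then CellTiter-Glo 30 min RT, luminescence.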
(Quantitative high-throughput screening tests each substance at several concentrations.)

A short description of assay [2]: qHTS assay to identify small molecule agonists of the progesterone receptor (PR) signaling pathway - cell viability counter screen (AID 1346799; calls by dose curve; note: nearly all actives have a fitted effect of over 45% in size; note: potency is the fitted concentration of half-maximal effect). A digest of the protocol:
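Luminescence from CellTiter-Glo, added after the beta-lactamase FRET read in the same wells, gave cytotoxicity in PR-UAS-bla HEK293T cells treated with compounds for 16 hr at 37C.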

Assay [3] in a line: qHTS assay to identify small molecule antagonists of the TGF-beta/Smad signaling pathway - cell viability counter screen (AID 1346824). Note: % is set by controls: 0 for no effect and ±100 for the full control effect; nearly all actives have a fitted effect of over 50% in size. The method in brief: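 Cytotoxicity counter-screen run in the same wells as the beta-lactamase Smad reporter read: CellTiter-Glo luminescence after 30 min at room temperature. HEK 293T SBE-bla cells had 5 hr compound exposure at 37 C with TGF-beta1 (0.25 ng/mL stock).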

The nature of assay [4]: qHTS assay to identify small molecule agonists of the TGF-beta/Smad signaling pathway - cell viability counter screen (AID 1346829). Note: top concentration of the series differs between compounds; % is set by controls: 0 for no effect and ±100 for the full control effect; nearly all actives have a fitted effect of over 45% in size. A digest of the protocol: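 Cytotoxicity counter screen: CellTiter-Glo luminescence (30 min, room temperature) measured in the SBE-bla HEK 293T reporter wells after 5 hr compound treatment at 37 C and the 2 hr substrate step.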
A short description of assay [5]: qHTS assay to identify small molecule agonists of the TGF-beta/Smad signaling pathway (AID 1346859; active = well fitted activation curve with a large enough effect in the signal ratio in the repeat runs, not every such curve was filed as active; the % refers to the signal ratio; note: series mostly up to about 77 µM; % is set by controls: 0 for no effect and ±100 for the full control effect). The method in brief: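 SBE-bla HEK 293T, 4,000 cells/well, plated o/n; cpd in DMSO, 5 hr, 37 C/5% CO2; B/G FRET substrate 2 hr RT; ex 405, em 460/530 nm.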
A short description of assay [6]: Human pregnane X receptor (PXR) small molecule agonists, qHTS cell viability counter screen (AID 1346977). Note: nearly all actives have a fitted effect of over 50% in size. Note: potency is the fitted concentration of half-maximal effect. A digest of the protocol:
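PXR-Luc HepG2, 2,000 cells/well, 5% charcoal-stripped FBS; 5hr settle; cpd 24hr, 37C/5% CO2; CellTiter-Fluor at 23hr, read 1hr later (fluorescence).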

Assay [7] in a line: Caspase-3/7 induction in HepG2 cells by small molecules, qHTS assay (AID 1346978). Note: nearly all actives have a fitted effect of over 15% in size. Note: potency is the fitted concentration of half-maximal effect. A digest of the protocol:
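Caspase-3/7 induction was measured by Caspase-Glo 3/7 luminescence (30 min, room temperature) after a 17 hr compound exposure of wild-type HepG2 cells seeded at 2,000 per well and pre-incubated 5 hr.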

Assay [8] in a line: Caspase-3/7 induction in CHO-K1 cells by small molecules, qHTS assay (AID 1346980). Note: nearly all actives have a fitted effect of over 15% in size. Note: potency is the fitted concentration of half-maximal effect. The method in brief: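 Luminescent Caspase-Glo 3/7 read (30min, room temperature) quantified apoptosis induction. Cells were wild-type CHO-K1, treated with compound for 17hr at 37 C and 5% CO2.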
Assay [9] is described as follows: Caspase-3/7 induction in HepG2 cells by small molecules, qHTS cell viability counter screen (AID 1346981). Note: nearly all actives have a fitted effect of over 30% in size. Note: potency is the fitted concentration of half-maximal effect. The method in brief:
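Fluorescence read-out of live-cell protease activity (CellTiter-Fluor) after 1 hr with reagent. This was measured in the same wells as the caspase-3/7 luminescence, on HepG2 cells exposed to DMSO-dissolved compounds for 16 hr at 37 C.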

The target of assay [10] is Nuclear receptor subfamily 1 group I member 2 (Homo sapiens) (UniProt O75469). Kind of assay: Human pregnane X receptor (PXR) small molecule agonists, qHTS assay (AID 1346982). For activation: % is set by controls: 0 for no effect and ±100 for the full control effect. Note: nearly all actives have a fitted effect of over 35% in size. Note: potency is the fitted concentration of half-maximal effect. The method in brief: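 HepG2 PXR-Luc reporter line, 5% charcoal-stripped FBS; 5 hr pre-incubation, compound (DMSO) 24 hr at 37 C/5% CO2; ONE-Glo 30 min RT; luminescence read-out.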
Chain of Nuclear receptor subfamily 1 group I member 2 (Homo sapiens) (O75469 whole entry, looked up): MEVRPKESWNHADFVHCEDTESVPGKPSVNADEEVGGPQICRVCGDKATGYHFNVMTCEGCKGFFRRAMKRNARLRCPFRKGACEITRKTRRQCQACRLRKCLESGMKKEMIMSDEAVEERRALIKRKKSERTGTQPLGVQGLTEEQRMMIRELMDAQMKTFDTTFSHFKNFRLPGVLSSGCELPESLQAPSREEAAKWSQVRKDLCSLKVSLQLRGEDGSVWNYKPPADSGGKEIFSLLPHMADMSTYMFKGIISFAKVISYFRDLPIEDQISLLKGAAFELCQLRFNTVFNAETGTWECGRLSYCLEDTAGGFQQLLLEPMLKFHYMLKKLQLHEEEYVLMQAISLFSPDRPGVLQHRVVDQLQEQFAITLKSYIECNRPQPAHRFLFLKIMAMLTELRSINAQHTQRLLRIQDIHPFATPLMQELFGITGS
In assay [11] the target is Cytochrome P450 2D6 (Homo sapiens) (UniProt P10635). Nature of the assay: Cytochrome P450 Family 2 Subfamily D Member 6 (CYP2D6) small molecule antagonists: luciferase reporter qHTS assay (AID 1671196). Note: nearly all actives have a fitted effect of over 50% in size. Note: potency is the fitted concentration of half-maximal effect. The method in brief:
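Luminogenic proluciferin substrate, CYP2D6 enzyme; 10 min RT preincubation with compound, NADPH regeneration system added, 1 h RT. Stop/detection reagent, 20 min RT, luminescence read (RLU). Signal proportional to CYP activity.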
For orientation: A reporter such as luciferase makes a cellular process visible.

Assay [12] concerns the target Cytochrome P450 2C19 (Homo sapiens) (UniProt P33261). Nature of the assay: Cytochrome P450 Family 2 Subfamily C Member 19 (CYP2C19) small molecule antagonists: luciferase reporter qHTS assay (AID 1671197). Note: nearly all actives have a fitted effect of over 65% in size. Note: potency is the fitted concentration of half-maximal effect. The method in brief:
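Luminescent readout of CYP2C19 activity: luciferin product detected 20 min after adding detection reagent. Before that, compound and enzyme-substrate mix preincubated 10 min at room temperature; NADPH-regenerating system started a 1 h, 37C reaction. Ketoconazole as positive control.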

Assay [13] addresses Cytochrome P450 2C9 (Homo sapiens) (UniProt P11712). Kind of assay: Cytochrome P450 Family 2 Subfamily C Member 9 (CYP2C9) small molecule antagonists: luciferase reporter qHTS assay (AID 1671198). Note: nearly all actives have a fitted effect of over 50% in size. Note: potency is the fitted concentration of half-maximal effect. The method in brief: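 Enzyme-substrate mix preincubated with compound 10 min at room temperature; reaction started with NADPH regeneration solution, 1 h 37C. Luminescent luciferin product read after 20 min detection reagent.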

Assay [14] concerns the target Thyrotropin-releasing hormone receptor (Homo sapiens) (UniProt P34981). Kind of assay: qHTS assay to identify small molecule agonists of the thyrotropin-releasing hormone receptor (TRHR) signaling pathway (AID 1346891; calls by dose curve; note: series mostly up to about 58 µM; % is set by controls: 0 for no effect and ±100 for the full control effect). A digest of the protocol:
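Intracellular calcium rise, read as fluorescence every second for 3 min, served as the agonist signal in dye-loaded HEK293 cells expressing TRHR; each compound ran at 15 concentrations in triplicate.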

Assay [15] shares this target. Nature of the assay: qHTS assay to identify small molecule antagonists of the thyrotropin-releasing hormone receptor (TRHR) signaling pathway (AID 1346877; active = well fitted inhibition curve with a large enough effect in the repeat runs, not every such curve was filed as active; note: series mostly up to about 51 µM; % is set by controls: 0 for no effect and ±100 for the full control effect). A digest of the protocol:
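HEK293/TRHR cells, 18 h, 37 °C; Ca2+ dye 2 h; cpd 5 min RT; TRH 1 nM final; fluorescence read 3 min, 1 s intervals; 15 concs, triplicate.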

The nature of assay [16]: Caspase-3/7 induction in CHO-K1 cells by small molecules, qHTS cell viability counter screen (AID 1346979). Note: nearly all actives have a fitted effect of over 35% in size. Note: potency is the fitted concentration of half-maximal effect. The method in brief:
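Cells (CHO-K1, wild type) are plated at 1,500 per well and incubated 5hr. Test compounds in DMSO are then pinned in, followed by 16hr at 37C and 5% CO2. Viability is read by CellTiter-Fluor fluorescence after 1hr.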

Assay [17] concerns the target Nuclear receptor subfamily 1 group I member 2 (Rattus norvegicus) (UniProt Q9R1A7). Kind of assay: Rat pregnane X receptor (rPXR) activation by small molecules, qHTS assay (AID 1346983). Note: % is set by controls: 0 for no effect and ±100 for the full control effect; nearly all actives have a fitted effect of over 20% in size. The conditions noted are these: rPXR luciferase reporter cells, One-Glo luminescence, 24 h; stronger effect = higher value. The method in brief: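 Luminescent readout (One-Glo luciferase, 30 min room temperature) followed 24 hr compound treatment at 37 C of rPXR cells plated 2,000 per well and preincubated 5hr; qHTS format with compounds delivered in DMSO.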

The target of assay [18] is Nuclear receptor subfamily 1 group I member 2 (Homo sapiens) (UniProt O75469). Kind of assay: CYP3A4 induction through human pregnane X receptor (PXR) by small molecules, qHTS assay (AID 1346984). Note: % is set by controls: 0 for no effect and ±100 for the full control effect; nearly all actives have a fitted effect of over 40% in size. A digest of the protocol:
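HepG2-derived DPX-2 line carrying PXR plus a CYP3A4-promoter luciferase reporter; cells plated 5 hr, compound-exposed 24 hr at 37C. CYP3A4 activity probed with 3uM (final) Luciferin-IPA for 3hr, then luciferase read after One-Glo.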

The target is the same in assay [19]. Kind of assay: Human pregnane X receptor (PXR) activation by small molecules, qHTS assay (AID 1346985). Note: potency is the fitted concentration of half-maximal effect; nearly all actives have a fitted effect of over 40% in size. A digest of the protocol:
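DPX-2 cells (HepG2 co-transfected with a PXR response element and a CYP3A4-promoter luciferase construct) were seeded at 2,000 per well, rested 5 hr at 37C, then exposed to DMSO-dissolved compounds for 24 hr. Activation was read as luciferase luminescence.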

Chain of Cytochrome P450 2C19 (Homo sapiens) (P33261 whole entry, looked up): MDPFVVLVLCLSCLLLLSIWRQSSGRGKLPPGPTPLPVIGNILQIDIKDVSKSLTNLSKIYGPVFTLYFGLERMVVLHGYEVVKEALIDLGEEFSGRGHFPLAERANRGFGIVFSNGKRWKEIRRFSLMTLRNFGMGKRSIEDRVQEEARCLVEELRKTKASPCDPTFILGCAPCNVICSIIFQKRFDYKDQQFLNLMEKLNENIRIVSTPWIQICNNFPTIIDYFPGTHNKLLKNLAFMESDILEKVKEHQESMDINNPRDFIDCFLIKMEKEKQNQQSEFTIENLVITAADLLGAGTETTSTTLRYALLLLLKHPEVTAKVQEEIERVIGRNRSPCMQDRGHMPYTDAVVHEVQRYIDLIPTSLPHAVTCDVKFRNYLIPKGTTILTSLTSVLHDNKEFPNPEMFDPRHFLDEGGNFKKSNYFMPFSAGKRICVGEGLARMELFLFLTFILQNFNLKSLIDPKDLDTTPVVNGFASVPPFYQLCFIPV
Chain of Cytochrome P450 2D6 (Homo sapiens) (P10635 whole entry, looked up): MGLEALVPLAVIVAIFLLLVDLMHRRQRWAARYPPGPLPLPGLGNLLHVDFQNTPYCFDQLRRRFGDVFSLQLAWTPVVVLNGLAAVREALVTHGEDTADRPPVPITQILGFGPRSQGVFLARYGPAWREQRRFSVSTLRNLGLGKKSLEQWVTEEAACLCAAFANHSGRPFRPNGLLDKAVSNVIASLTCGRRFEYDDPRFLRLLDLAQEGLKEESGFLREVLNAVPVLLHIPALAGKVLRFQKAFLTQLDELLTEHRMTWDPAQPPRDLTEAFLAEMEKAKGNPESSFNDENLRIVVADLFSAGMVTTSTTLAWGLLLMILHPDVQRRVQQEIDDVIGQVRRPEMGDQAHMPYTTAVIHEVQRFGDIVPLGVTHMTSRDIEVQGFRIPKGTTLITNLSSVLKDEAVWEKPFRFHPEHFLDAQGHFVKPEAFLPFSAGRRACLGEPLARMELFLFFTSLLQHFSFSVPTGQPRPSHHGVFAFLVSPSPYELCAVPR
Chain of Thyrotropin-releasing hormone receptor (Homo sapiens) (P34981 whole entry, looked up): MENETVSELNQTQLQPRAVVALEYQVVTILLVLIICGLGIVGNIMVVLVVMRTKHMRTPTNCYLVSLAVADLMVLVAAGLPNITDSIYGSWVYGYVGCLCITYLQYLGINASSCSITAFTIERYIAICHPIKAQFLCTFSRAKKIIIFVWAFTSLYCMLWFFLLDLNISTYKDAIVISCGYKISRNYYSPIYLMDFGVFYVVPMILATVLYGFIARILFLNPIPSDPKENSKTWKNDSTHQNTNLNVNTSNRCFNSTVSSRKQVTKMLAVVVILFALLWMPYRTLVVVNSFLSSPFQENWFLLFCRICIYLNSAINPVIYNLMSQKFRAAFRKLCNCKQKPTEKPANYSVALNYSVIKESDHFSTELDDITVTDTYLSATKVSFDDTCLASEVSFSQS
Chain of Nuclear receptor subfamily 1 group I member 2 (Rattus norvegicus) (Q9R1A7 whole entry, looked up): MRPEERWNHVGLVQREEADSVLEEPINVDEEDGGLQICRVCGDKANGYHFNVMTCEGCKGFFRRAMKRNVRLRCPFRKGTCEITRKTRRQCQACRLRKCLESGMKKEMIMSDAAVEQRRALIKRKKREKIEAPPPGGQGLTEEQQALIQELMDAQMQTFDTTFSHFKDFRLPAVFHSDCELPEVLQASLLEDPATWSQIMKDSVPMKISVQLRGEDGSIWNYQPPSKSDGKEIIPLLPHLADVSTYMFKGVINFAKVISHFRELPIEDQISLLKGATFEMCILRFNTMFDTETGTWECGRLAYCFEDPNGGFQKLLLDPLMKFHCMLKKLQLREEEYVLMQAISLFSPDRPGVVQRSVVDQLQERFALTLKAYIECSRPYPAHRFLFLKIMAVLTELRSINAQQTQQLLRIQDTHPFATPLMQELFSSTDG
Chain of Cytochrome P450 2C9 (Homo sapiens) (P11712 whole entry, looked up): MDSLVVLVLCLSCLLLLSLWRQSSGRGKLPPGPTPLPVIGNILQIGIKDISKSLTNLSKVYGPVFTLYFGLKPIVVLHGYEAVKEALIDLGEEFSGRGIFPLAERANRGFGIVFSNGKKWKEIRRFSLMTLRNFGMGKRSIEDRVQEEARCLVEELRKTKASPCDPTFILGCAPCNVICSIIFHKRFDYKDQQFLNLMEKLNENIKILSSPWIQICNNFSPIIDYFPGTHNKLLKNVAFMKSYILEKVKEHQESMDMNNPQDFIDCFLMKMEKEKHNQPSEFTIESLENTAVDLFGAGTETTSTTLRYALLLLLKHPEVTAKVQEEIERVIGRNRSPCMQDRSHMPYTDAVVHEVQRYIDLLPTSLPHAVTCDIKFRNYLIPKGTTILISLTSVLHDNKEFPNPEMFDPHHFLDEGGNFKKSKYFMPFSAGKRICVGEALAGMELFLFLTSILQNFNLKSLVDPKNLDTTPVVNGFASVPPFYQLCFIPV

On to `NC(N)=Nc1nc(CSCC/C(N)=N/S(N)(=O)=O)cs1`, for which the Potency result in assay [1], in assay [2], in assay [3], in assay [4], in [6] and in [7] was “inactive” in each case. The Potency entry in assay [8], in assay [9], in [10], in [11], in assay [12] and in assay [13] was “inactive” throughout. For the same molecule, the molecule was classed as inactive in [5].

`CC(C)(C)c1ccc(O)c(C(C)(C)C)c1`: the Potency result in assay [3], in assay [14], in assay [6] and in assay [10] was “inactive” throughout. Further, the call in assay [5] was inactive. Also, the Potency in assay [7] is 30.5 µM (active) and 54.5 µM (active); in assay [11], 19.9 µM (active); in assay [12], 9.99 µM (active) and 17.8 µM (active); in assay [13] it was 12.6 µM (active) and 11.2 µM (active).

`CC(C)CCCCCCc1ccc(O)cc1`: the Potency in assay [1] was 6.22 µM (active); in [2], 4.94 µM (active) and inactive; in assay [6], 50.1 µM (active); in assay [7] it was 55.4 µM (active) and 68.6 µM (active); in [16] it was 44 µM (active) and 61.1 µM (active); in assay [8] it was 24.8 µM (active). The Potency in assay [9] was 55.4 µM (active); in [10], 22.1 µM (active) and 9.69 µM (active); in [19], 28.2 µM (active); in assay [11], 40.6 µM (active) and inactive; in assay [12] it was 3.62 µM (active) and 4.48 µM (active); in assay [13], 9.1 µM (active) and 12.6 µM (active). Also, the Potency result in assay [4], in assay [15], in assay [14] and in [18] was “inactive” each time. In addition, the molecule was called inactive in assay [5]. Also, in [17], the max activation was -6.01% (inactive).

In the case of `Nc1ccc2cc3ccccc3cc2c1`, the Potency entry in assay [1], in assay [2], in assay [3], in assay [4], in assay [7] and in assay [16] was “inactive” in each case. Besides, the Potency result in assay [8] and in [9] was “inactive” in each case. Besides, the Potency was 27.8 µM (active) and 21.7 µM (active) in [10]; 72.3 µM (active) and 35.6 µM (active) in assay [12]; 32.3 µM (active) and 31.7 µM (active) in assay [13].

Regarding `CC1COc2c(N3CCN(C)CC3)c(F)cc3c(=O)c(C(=O)O)cn1c23` (stereo unspecified), the Potency entry in [1], in assay [2], in assay [3], in assay [4], in assay [15] and in [14] was “inactive” in each case. For the same molecule, the Potency result in assay [6], in assay [7], in assay [16], in assay [8], in assay [9] and in assay [11] was “inactive” each time. The Potency result in [12] and in assay [13] was “inactive” each time. The outcome in assay [5] was inactive. Moreover, in assay [17], the max activation is -3.36% (inactive).

Regarding `BrC1CCC(Br)C(Br)CCC(Br)C(Br)CCC1Br` (stereo unspecified), the Potency in assay [1] is 54.3 µM (active) and 51.7 µM (active); in assay [2] it was 30.5 µM (active) and 41.1 µM (active); in assay [16], 48.4 µM (active); in [8] it was 60.9 µM (active); in assay [12], 1.26 µM (active) and 1.34 µM (active); in [13], 10.7 µM (active). The Potency entry in assay [3], in [7], in assay [9] and in assay [11] was “inactive” throughout.

As to `CN(C)c1ccc2nc3ccc(=[N+](C)C)cc-3sc2c1`, the Potency entry in assay [1], in assay [2], in assay [4], in assay [15], in assay [14] and in assay [8] was “inactive” throughout. Moreover, the Potency result in assay [10] and in [18] was “inactive” each time. Moreover, the result in [5] was inactive. Also, the Potency is 1.86 µM (active) and 9.69 µM (active) and 10.6 µM (active) in assay [6]; 5.87 µM (active) and 24.3 µM (active) and 5.96 µM (active) in [16]; 10.4 µM (active) and 27.3 µM (active) and 23.7 µM (active) in assay [9]; 3.16 µM (active) in assay [19]. Further, the max activation in [17] is -8.38% (inactive).
